Source: the supplement of paper PMC4894684
Counter-ions that a name gives are not always drawn. ± gives the standard deviation of the averaged measurements.

System: Toxoplasma gondii RH (in HFF)
Assay: parasite growth relative to the screen mean (all compounds = 100%); higher = less inhibition of parasite growth
Conditions: 5 µM; 72 h; oxygen 21 %
Procedure, shortened: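 Library compounds, held as 10 mM DMSO stocks, were pinned to 5 µM final onto confluent human foreskin fibroblasts in 96-well plates. The cells were infected within 2 h with RH β-Gal–GFP Toxoplasma (MOI 1:5), grown 72 h at 21% O2, and assayed for parasite number by CPRG β-Gal using in-plate standard curves. Growth is reported relative to the screen mean, in which all compounds = 100%, averaged over two screens, and CellTiter-Blue checked uninfected host-cell viability.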

Compound	parasite growth
CN(C)CCCCSC(=N)N	93.3 ± 15%
COC(=O)c1c(C)[nH]c(C)c1C(=O)c1ccccc1Cc1ccccc1	116 ± 37%
Nc1nc(F)nc2c1ncn2[C@@H]1O[C@H](CO)[C@@H](O)[C@@H]1O [Fludarabine]	102 ± 10%
CC(=O)NCCc1c(Cc2ccccc2)[nH]c2ccccc12 [Luzindole]	75.1 ± 29%
C=C1/C(=C\C=C2/CCC[C@]3(C)[C@@H]([C@H](C)/C=C/[C@@H](O)C4CC4)CC[C@@H]23)C[C@@H](O)C[C@@H]1O [Calcipotriol]	81.2 ± 8.2%
O=C1Cc2c([nH]c3ccc(Br)cc23)-c2ccccc2N1 [Kenpaullone]	100 ± 12%
CN1C(C(=O)Nc2ccccn2)=C(O)c2ccccc2S1(=O)=O [Piroxicam]	153 ± 34%
COc1cc2c(cc1OC)-c1cc3nc4ccccc4nc3n1C(C)(C)C2	< 0%
Oc1ccc(-c2c(-c3ccccc3)nn3c(C(F)(F)F)cc(C(F)(F)F)nc23)cc1	170 ± 8.6%
CC(NC(=O)c1ccccc1/N=C/c1c(O)ccc2ccccc12)c1ccccc1 (centres undefined) [Sirtinol]	97.5 ± 34%
O=C(O)c1ccccc1Nc1cccc(OCc2ccc3ccccc3n2)c1 [SR 2640 hydrochloride]	135 ± 9.3%
C=CCN1CCc2cc(O)c(O)cc2C(c2ccccc2)C1 (centres undefined)	135 ± 1.6%
N[C@H](C(=O)O)c1cc(O)cc(O)c1	119 ± 4.9%
COc1ccc2[nH]c(C(=O)c3ccccc3)cc2c1	38.5 ± 2.6%
CC1=C(CC(=O)O)c2cc(F)ccc2/C1=C\c1ccc([S+](C)[O-])cc1 (centres undefined) [Sulindac]	183 ± 34%
CCN(CC)CCOC(=O)c1cc(Cl)c(N)cc1OC [SDZ 205-557 hydrochloride]	105 ± 6.7%
CN(CC[C@@H](Oc1ccc(-c2ccccc2)cc1)c1ccc(F)cc1)CC(=O)O [ALX 5407 hydrochloride]	136 ± 5.8%
CN1CCN(CCc2ccc(Cl)c(Cl)c2)CC1 [BD 1063 dihydrochloride]	50.9 ± 5.6%
NCCCCCCCCCCNS(=O)(=O)c1cccc2c(Cl)cccc12 [A-7 hydrochloride]	142 ± 17%
O=C(O)COCCN1CCN(C(c2ccccc2)c2ccc(Cl)cc2)CC1 (centres undefined) [Cetirizine dihydrochloride]	136 ± 34%

Compound	parasite growth
CCCN(CC1CC1)c1nc(C)nc(Nc2c(Cl)cc(Cl)cc2Cl)c1Cl	116 ± 14%
O=C(O)/C=C/c1ccc(Cn2ccnc2)cc1 [Ozagrel hydrochloride]	119 ± 3.2%
CN(N=O)C(=O)N[C@@H](C=O)[C@@H](O)[C@H](O)[C@H](O)CO [Streptozocin]	137 ± 5.8%
O=C(O)CN1C(=O)c2cccc3cccc(c23)C1=O [Alrestatin]	100 ± 26%
CC1(C)O[C@@H]2[C@@H](CO[C@@]3(COS(N)(=O)=O)OC(C)(C)O[C@@H]23)O1 [Topiramate]	112 ± 8.3%
COc1cc(N)c(Cl)cc1C(=O)OCCCN1CCCCC1	109 ± 2.2%
Nc1nc2c(ccc3ccccc32)s1	158 ± 11%
O=C(O)c1ccc(-c2c[nH]c3ncc(-c4ccccc4)cc23)cc1C1CCCC1	46.2 ± 9.6%
CN[C@H]1CC[C@@H](c2ccc(Cl)c(Cl)c2)c2ccccc21 [Sertraline hydrochloride]	29.3 ± 4.4%
Clc1ccc(CCCOCCCN2CCCCC2)cc1	45.7 ± 21%
N#Cc1ccccc1OCC(O)CNCCNC(=O)Nc1ccccc1 (centres undefined)	137 ± 18%
Cc1c(CC(C)(C)C(=O)O)n(Cc2ccc(Cl)cc2)c2ccc(F)cc12	129 ± 22%
CC1=C(C(=O)OCCN(Cc2ccccc2)c2ccccc2)C(c2cccc([N+](=O)[O-])c2)C(P2(=O)OCC(C)(C)CO2)=C(C)N1 (centres undefined) [Efonidipine hydrochloride monoethanolate]	58 ± 3.9%
Nc1nc2ccc(Cl)cc2c2nc(-c3ccco3)nn12	131 ± 14%
CC[N+](CC)(CC)CC(=O)Nc1c(C)cccc1C [QX 314 chloride]	133 ± 29%
CCCc1c(OCCCOc2ccc(OCC(=O)O)cc2)ccc(C(C)=O)c1O	135 ± 1.4%
O=C(NCCN1CCCCC1)c1ccc(I)cc1 [N-[2-(Piperidinylamino)ethyl]-4-iodobenzamide]	118 ± 12%
O=C(O)CCc1ccc(NCc2cccc(Oc3ccccc3)c2)cc1	198 ± 12%
CC(CCCCC(=O)Nc1ccc(C(F)(F)F)cc1)NCCc1cnc[nH]1 (centres undefined) [HTMT dimaleate]	95.1 ± 7.2%
